# In the library only some 1.2% were active in any assay of this set; here they are far more common.
# PI4K2A inh: blocks human PI4K2A kinase activity; Q9BTU6; purified PI4K2A, ADP-Glo luminescence, 1 h; hits give low values; activity change, negative = inhibition, % at 76.9 µM; 0.13% of 420,000 active; in the data active = activity change below about -50%; inconclusive = mostly about -30% to -49%
#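 PI4K2A activity was measured by ADP-Glo luminescence: enzyme (4 ug/mL stock) and phosphatidylinositol (1.2 mM stock) in Tris pH 7.5/MgCl2/EGTA/Triton X-100 buffer were reacted with ATP (300 microM stock) for one hour at ambient temperature.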
# TrxR1 inh-1: blocks rat thioredoxin reductase 1 | 1% of 390,000 active | AID 588453 | recombinant rTrxR1, NADPH fluorescence consumption, selenite substrate | O89049 | Potency, µM (doses to about 114 µM), hits mostly inhibitors; note: nearly all actives have a fitted effect of over 65% in size
# Target sequence (O89049 whole entry, looked up): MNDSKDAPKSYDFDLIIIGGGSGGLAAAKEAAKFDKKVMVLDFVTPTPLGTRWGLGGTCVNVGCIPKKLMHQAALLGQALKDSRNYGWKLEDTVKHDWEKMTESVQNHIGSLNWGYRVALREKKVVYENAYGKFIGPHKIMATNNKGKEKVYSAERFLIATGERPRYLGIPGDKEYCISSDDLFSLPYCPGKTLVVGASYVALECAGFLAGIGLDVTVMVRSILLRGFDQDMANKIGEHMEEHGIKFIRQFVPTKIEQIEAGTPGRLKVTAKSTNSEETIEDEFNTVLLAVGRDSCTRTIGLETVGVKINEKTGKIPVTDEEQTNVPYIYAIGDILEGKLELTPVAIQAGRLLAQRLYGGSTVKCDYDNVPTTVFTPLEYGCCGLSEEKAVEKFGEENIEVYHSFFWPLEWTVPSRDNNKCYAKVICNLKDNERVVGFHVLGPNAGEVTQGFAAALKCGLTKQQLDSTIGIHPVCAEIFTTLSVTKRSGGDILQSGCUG
#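 Rat TrxR1 (90 nM in the dispensed reagent) was pre-reduced with 400 uM NADPH for 5 min at room temperature, then incubated with compound for 15 min. After 400 uM selenite was added, NADPH fluorescence (Ex 340/Em 450 nm) was followed for 8 min.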
# TrxR1 substrate: substrates of rat thioredoxin reductase 1; purified TrxR1 substrate turnover, NADPH consumption readout; 0.01% of 390,000 active; O89049; Potency, µM (series often up to 114 µM); note: nearly all actives have a fitted effect of over 50% in size
#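 Rat TrxR1, dispensed at 90 nM, was prereduced with 400 uM NADPH (final) for 5 min at ~22 deg C, then incubated with compound 15 min before 400 uM selenite. A first-read NADPH fluorescence drop versus no-compound background flagged substrates.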
# PKM2 act: activators of human pyruvate kinase M2. P14618. purified PKM2, Kinase-Glo ATP luminescence, activation; response scale: 0% is enzyme alone, no compound. Potency, µM (highest dose often 57.5 µM), actives largely listed as activators. 0.34% of 260,000 active. AID 1631; note: nearly all actives have a fitted effect of over 55% in size
#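 hPK-M2, >95% pure; 0.1 mM ADP / 0.5 mM PEP final; imidazole pH7.2 buffer w/ 7 mM MgCl2, 50 mM KCl; 1 h RT; Kinase-Glo lum. Intermediate enzyme activity for dual inhibitor/activator qHTS.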
# GALK inh: blocks human galactokinase activity. 0.007% of 270,000 active. Potency, µM (doses to about 57.5 µM), actives largely listed as inhibitors. P51570. Purified GALK, Kinase-Glo residual ATP luminescence
#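 Kinase-Glo Plus luminescence measured ATP left after a 1 h room-temperature reaction. The reaction used 5 nM GALK, 100 uM galactose and 35 uM ATP at pH 8.0 (20 mM HEPES, 5 mM MgCl2, 60 mM NaCl, 1 mM DTT, 0.01% BSA).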
# TRb-SRC2 inh: disrupts human TRb binding to SRC2 peptide in AlphaScreen; shares compounds with TrxR1 inh-1; AlphaScreen TRb LBD-SRC2 peptide binding, luminescence; Potency, µM; 50% of 30 active; AID 2444; calls by dose curve
# HepG2 tox: reduces HepG2 viability in TRb-SRC2 counter-screen; HepG2 viability, ATP luminescence (CellTiter-Glo), 72 h; Potency, µM; AID 2447; 50% of 40 active; shares compounds with TrxR1 inh-1; calls by dose curve
# AR-SRC2 inh: AR-SRC2 (human) interaction inhibition, selectivity; shares compounds with TrxR1 inh-1; AR-LBD Tx-SRC2-3 fluorescence polarization, 3 h; calls only; 25 tested, under 10 active; call rule not given here
# PPARg DRIP2 FP: selectivity of TRb-SRC2 inhibitors: human PPARgamma coactivator binding inhibition; PPARg LBD / Texas Red DRIP-2 peptide, fluorescence polarization, 3 h; Potency, µM; shares compounds with TrxR1 inh-1; 25 tested, under 10 active; calls by dose curve
# VDR-SRC2 FP sel: disrupts human vitamin D receptor binding to SRC2 peptide; shares compounds with TrxR1 inh-1; VDR LBD/SRC2-3 peptide, fluorescence polarization, 3 h; Potency, µM; 25 tested, under 10 active; AID 2455; calls by dose curve
# TRb-SRC2 FP Fluo: TRb-SRC2 (human) inhibition, fluorescein FP confirmation; shares compounds with TrxR1 inh-1; TRb LBD / fluorescein-SRC2 peptide, fluorescence polarization; Potency, µM; 20 tested, under 10 active; AID 2487; call rule not given here
# GR counterassay: glutathione reductase inhibition, TrxR1 selectivity check; shares compounds with TrxR1 inh-1; purified GR, DTNB reduction absorbance 405 nm kinetic; activity change, negative = inhibition, % at 57.1 µM; 55 tested, under 10 active; AID 652020
# TrxR1 inh-2: rat TrxR1 inhibition, primary screen retest; shares compounds with TrxR1 inh-1; recombinant TrxR1, NADPH fluorescence consumption, selenite substrate; Potency, µM, hits mostly inhibitors; 50% of 55 active; AID 652023
# TrxR1 insulin: TrxR1 inhibition in insulin mechanism assay; shares compounds with TrxR1 inh-1; TrxR1 Trx-coupled insulin reduction, NADPH absorbance 340 nm; Potency, µM; 20% of 55 active; AID 652037;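 active = compounds with a measured potency under 100 micromolar; inconclusive = filed, but no rule given; inactive = potency at or above that, or unmeasurable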
# TrxR1 inh-3: inhibitors of rat thioredoxin reductase 1, DTNB reduction; 90% of 55 active; purified TrxR1, DTNB reduction, A412; shares compounds with TrxR1 inh-1; Potency, µM;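 active = a half-inhibiting concentration could be measured and was below 100 µM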
# Hits are given with their value; – = inactive; ? = inconclusive; · = no result shown. Unless noted, calls come from the whole dose curve; as a rule, active = well fitted curve in the direction sought with a large enough effect; inconclusive = small, poorly fitted or top-dose-only effect, or another doubt; inactive = no such curve, though single readings can be large; an effect the other way counts as inactive or inconclusive.
SMILES,PI4K2A inh,TrxR1 inh-1,TrxR1 substrate,PKM2 act,GALK inh,TRb-SRC2 inh,HepG2 tox,TRb-SRC2 FP Fluo,others
C[C@H]1[C@H](NC(=O)c2ccc(Cl)c(Cl)c2)CC[C@@]23CCCN2C(=O)CCC[C@@H]13,–,·,·,·,·,·,·,·,
CCCC(=O)NC(=S)Nc1ccccc1C(=O)OC,–,–,–,–,·,·,·,·,
CCC(Cn1nnc2ccccc2c1=O)NC(=O)Nc1cc(OC)cc(OC)c1 (stereo unspecified),–,–,–,·,·,·,·,·,
O=S(=O)(c1ccc2c(c1)OCCO2)N1CCN(Cc2ccccc2)CC1,–,–,–,–,–,·,·,·,
CC(=O)c1cccc(NC(=O)C(C)OC(=O)c2ccc(S(C)(=O)=O)c([N+](=O)[O-])c2)c1 (stereo unspecified),·,7.08µM,–,·,·,39.9µM,?,61.9µM,AR-SRC2 inh=–;PPARg DRIP2 FP=?;VDR-SRC2 FP sel=?
O=C(CSc1nnc(-c2cccnc2)n1-c1ccccc1)c1ccccc1Cl,–,·,·,·,·,·,·,·,
CC(=O)Nc1cccc(C(=O)OCC(=O)NC(=O)C2CCCCC2)c1,·,–,–,·,·,–,–,–,
COc1ccc(CNCC#Cc2ccccc2)c(OC)c1,–,·,·,·,·,·,·,·,
CS(=O)(=O)c1ccc(C(=O)NCC(=O)NC2C3CC4CC(C3)CC2C4)cc1[N+](=O)[O-] (stereo unspecified),·,·,·,·,·,3.8µM,21.9µM,·,AR-SRC2 inh=–;PPARg DRIP2 FP=–;VDR-SRC2 FP sel=–
Cc1ccc(-c2nc(CS(=O)CC(=O)N3CCN(c4ccc(F)cc4)CC3)c(C)o2)cc1 (stereo unspecified),–,?,–,·,–,·,·,·,
CCN(CC)C(=O)COC(=O)c1ccc(S(C)(=O)=O)c([N+](=O)[O-])c1,·,·,·,·,·,·,?,·,
COc1ccc(-c2[nH]c3ccccc3c2SCCNC(=O)c2ccc(S(=O)(=O)N(C)C)cc2)cc1,–,–,–,·,·,·,·,·,
CC(C)(C)c1ccc(-c2nnc3sc(COc4ccccc4)nn23)cc1,–,·,·,·,·,·,·,·,
CS(=O)(=O)c1ccc(C(=O)OCC(=O)Nc2cc(C(F)(F)F)ccc2Cl)cc1[N+](=O)[O-],·,8.91µM,–,·,·,16.7µM,16.8µM,–,AR-SRC2 inh=–;PPARg DRIP2 FP=–;VDR-SRC2 FP sel=?
O=C(CSc1nc2c([nH]c3ccccc32)c(=O)n1-c1ccc(Cl)cc1)NCc1ccccc1,–,–,–,·,·,·,·,·,
O=C(COC(=O)c1ccc2ncsc2c1)NC(=O)C1CCCCC1,·,–,–,·,·,–,20.3µM,–,
CS(=O)(=O)c1ccc(C(=O)OCC(=O)N2CC(=O)Nc3ccccc32)cc1[N+](=O)[O-],·,2.82µM,–,·,·,10.5µM,15.6µM,2.8µM,AR-SRC2 inh=–;PPARg DRIP2 FP=15.1µM;VDR-SRC2 FP sel=63.6µM
CCOc1ccc(CNC(=O)C2CCCN(S(=O)(=O)c3ccc4c(ccn4C)c3)C2)cc1 (stereo unspecified),–,–,–,·,·,·,·,·,

# High-throughput results deposited in PubChem by National Center for Advancing Translational Sciences (NCATS).
